Assay outcomes as filed in PubChem.
A selection: hits, their analogues and other compounds. The true share with any hit is near 17%.
TDP1 cell noCPT: qHTS for Inhibitors of human tyrosyl-DNA phosphodiesterase 1 (TDP1): qHTS in cells in absence of CPT. DT40 Tdp1-/- hTDP1 cells, no CPT, ATP luminescence, 48 h. Potency, µM (highest dose often 46.2 µM), inactives show at the highest dose activity change, negative = growth inhibition, most hits filed as inhibitors. actives 15% (n = 420,000). AID 686978, 2013; note: % is set by controls: 0 for no effect and ±100 for the full control effect; nearly all actives have a fitted effect of over 55% in size
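Camptothecin absent (DMSO only). Human TDP1-complemented DT40 knockout cells, 400 cells/well, 37 °C for minimum 48 hr; ATP measured via CellTiter-Glo, 30 min dark incubation, luminescence.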
TGFb inhibitor: qHTS for Inhibitors of TGF-b; HepG2 CAGA-GFP TGF-b/SMAD3 reporter, GFP fluorescence, 18 h; TGF-beta stimulated, 500 pg/mL final; Potency, µM (highest dose often 46.1 µM), for inactives: at the top dose activity, negative = inhibition, actives largely listed as inhibitors; actives 1.2% (n = 410,000); AID 588855, 2011; note: % is set by controls: 0 for no effect and ±100 for the full control effect; nearly all actives have a fitted effect of over 65% in size
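Inhibition was scored as loss of TGF-beta-induced (500 pg/mL final, 18 hours, 37 degrees C) GFP in HEPG2 cells carrying a CAGA-GFP reporter, in DMEM with 1% FBS. Well GFP was summed per cell; Activity was normalised to unstimulated and stimulated DMSO wells, then concentration-response fitting.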
HepG2 tox: qHTS for Inhibitors of TGF-b: Cytotox Counterscreen; HepG2 CAGA-GFP viability, ATP luminescence, 18 h; Potency, µM (titrated, usually from 46.1 µM), for inactives: at the highest dose activity change, negative = cytotoxicity, most hits filed as cytotoxic; actives 0.76% (n = 410,000); AID 588856, 2011
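CellTiter-Glo luminescence gave cytotoxicity after 18 hours at 37 degrees C. The cells were HepG2 CAGA-GFP in 1% FBS DMEM, stimulated with 500 pg/mL TGF-beta after compound addition. %Activity was normalised to no-cell wells (complete cell-killing) and DMSO (no toxicity), and curves were fitted and classified.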
ATXN2 expr inh: Primary qHTS for Inhibitors of ATXN expression | HEK-293 ATXN2-luciferase reporter, luminescence, 24 h | actives 0.72% (n = 360,000) | AID 1745845, 2022 | Potency, µM (top dose mostly 57 µM), for inactives: at the top dose activity change, negative = inhibition, actives largely listed as inhibitors; note: % is set by controls: 0 for no effect and ±100 for the full control effect; nearly all actives have a fitted effect of over 55% in size
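ATXN2-luciferase reporter cells (luciferase flanked by upstream and downstream ATXN2 gene portions) were treated 24 h at 37 °C with compounds at up to 57 uM. SteadyGlo luminescence gave expression; GF-AFC fluorescence gave viability.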
ATXN viability: Viability Counterscreen for Primary qHTS for Inhibitors of ATXN expression. actives 0.49% (n = 400,000). S2 cells (HEK-293 line with an ATXN2-luciferase reporter) viability, CellTiter-Fluor protease fluorescence, 24 h. Potency, µM (doses to about 56.7 µM), most hits filed as cytotoxic; note: nearly all actives have a fitted effect of over 40% in size
DT40 TDP1 CPT: qHTS for Inhibitors of human tyrosyl-DNA phosphodiesterase 1 (TDP1): qHTS in cells in presence of CPT; AID 686979, 2013; actives 12% (n = 420,000); chicken DT40 Tdp1-/-;hTDP1 cells + 20 nM CPT, ATP luminescence, 48 h; Potency, µM (top dose mostly 46.2 µM), for inactives: top-dose activity change, negative = growth inhibition, most hits filed as inhibitors; note: % is set by controls: 0 for no effect and ±100 for the full control effect; nearly all actives have a fitted effect of over 55% in size
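Chicken DT40 Tdp1-/- cells stably complemented with human TDP1 were seeded at 400 cells/well in medium containing 20 nM camptothecin, exposed to pin-transferred compounds, and grown at 37 °C for at least 48 hr. Viability was read as ATP luminescence.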
* hit, by the source's call; i = inactive; ? = inconclusive; . = not tested or not shown; [ ] = remark or other dose. Calls come from the whole dose curve; as a rule, active = well fitted curve in the direction sought with a large enough effect; inconclusive = small, poorly fitted or top-dose-only effect, or another doubt; inactive = no such curve, though single readings can be large; an effect the other way counts as inactive or inconclusive. Potency is the fitted concentration of half-maximal effect.

SMILES	TDP1 cell noCPT	TGFb inhibitor	HepG2 tox	ATXN2 expr inh	ATXN viability	DT40 TDP1 CPT
Oc1ccc(C[C@@H](CN2CCCC2CN2C(=S)NC[C@@H]2Cc2ccccc2)N2C[C@H](Cc3ccccc3)N(CC3CCCCCC3)C2=S)cc1 (stereo not given in full)	?	.	.	-3.6%	i	?
Cc1ccc(NC(=O)CN2C(=O)CCc3cc(S(=O)(=O)N4CCCCC4)ccc32)cc1C	20.6µM*	?	-7.7%	-30.0%	i	?
C[C@@H]1C[C@H](Nc2ccccc2)c2ccccc2N1C(=O)c1cccnc1	4.61µM*	16.0%	-13.7%	-23.2%	i	7.31µM*
CCC(C)c1ccccc1NC(=O)COC(=O)c1ccc2c(c1)S(=O)(=O)c1ccccc1C2=O (stereo not given)	-7.7%	3.7%	-16.6%	14.1%	i	4.8%
COc1cccc(NC(=O)c2cc(-c3ccc(C)o3)nc3ccccc23)c1	?	-20.0%	-34.6%	-1.0%	i	?
COc1ccc(-c2nc(NC(=O)c3ccc(OCC(=O)N4CCOCC4)c(OC)c3)sc2C)cc1	18.4µM*	0.6%	2.3%	-2.5%	.	23.1µM*
COc1ccc(Cl)c2c1[nH]c1nc(SCc3cccnc3)nnc12	-10.9%	23.1%	9.0%	0.7%	i	1.2%
C[C@@H]1CN([C@H](C)CO)C(=O)c2cc(-c3ccc(C(=O)N(C)C)cc3)cnc2O[C@@H]1CN(C)C(=O)c1cccnc1	8.5%	8.9%	-1.1%	2.7%	i	4.2%
O=C(/C=C/Nc1nccs1)C(F)(F)Cl	4.9%	-9.9%	0.9%	17.3%	i	-29.4%
CCOc1ccc(NC(=O)CN(C)C(=O)c2ccccc2CCc2ccccc2)cc1OCC	?	2.0%	-6.9%	?	i	20.6µM*
Cc1ccc(/C(O)=C/C(=O)C(=O)NC23CC4CC(CC(C4)C2)C3)cc1	13µM*	8.8%	-14.2%	11.1%	?	?
O=C(NCCc1ccc(Cl)cc1)C1CCN(c2ncccn2)CC1	-13.8%	2.3%	7.5%	-21.1%	i	7.3%
CC(C)(C)C(=O)Nc1cc(S(=O)(=O)Nc2ccc(Cl)cc2)ccc1Cl	23.1µM*	-2.8%	-35.7%	-22.9%	?	18.4µM*
Cc1ccc(C)c(N2CCN(C(=O)c3ccc4[nH]c(C)c(C)c4c3)CC2)c1	11.6µM*	-23.6%	-84.2%	.	.	11.6µM*
OC(c1ccccc1)c1nc2ccccc2s1 (stereo not given)	?	-1.8%	11.1%	14.1%	i	23.1µM*
COc1ccc2c(c1)CCc1cnc(-n3ncc(C(=O)NCCCN4CCOCC4)c3C)nc1-2	?	.	.	.	i	-2.3%[9.04 µM]
O=S(=O)(c1ccccc1)c1nc(-c2ccco2)oc1NCc1cccnc1	-11.8%	-7.2%	11.2µM*	8.1%	i	26.5%
Cc1ccc(-c2cc(C(=O)Nc3cccnc3)c3ccccc3n2)s1	?	?	0.0%	7.6%	i	?
O=S(=O)(NCCSc1ccccc1)c1ccc(F)cc1	18.4µM*	?	-47.8%	2.8%	i	?
Cc1cccc2c(=O)cc(CSc3ccccc3NC(=O)c3cccc(Br)c3)[nH]c12	?	-17.6%	-6.0%	-6.5%	17.8µM*	-27.9%
CCCN(CC(=O)Nc1ccc(F)c(F)c1F)C(=O)CCc1nc2ccccc2c(=O)[nH]1	-15.4%	0.0%	0.9%	-1.0%	i	?
COc1ccc(-c2csc(NC(=O)CSCC(=O)Nc3cc(C)on3)n2)cc1	23.1µM*	-27.7%	-1.0%	28.0%	?	?
Cc1ccc(SCCCn2cncn2)cc1	-15.3%	23.7%	-15.1%	7.0%	i	-6.1%
O=[N+]([O-])/C(C(=C(Cl)Cl)N1CCN(Cc2ccccc2)CC1)=C1\NCCN1Cc1ccc(Cl)nc1	14.6µM*	-7.6%	-24.0%	-6.1%	?	?
O=C(CN1C2CCCC1CC(NC(=O)C1CCCCC1)C2)Nc1ccccc1 (stereo not given)	?	13.5%	14.0%	-4.4%	i	14.6µM*
SMILES	TDP1 cell noCPT	TGFb inhibitor	HepG2 tox	ATXN2 expr inh	ATXN viability	DT40 TDP1 CPT
Cc1c2cnn(-c3ccccc3)c(=O)c2c(C)n1CC(=O)N1CCN(c2cccc(Cl)c2)CC1	13µM*	-9.3%	1.3%	5.2%	i	18.4µM*
Cc1cnc(CNc2ncncc2-c2cccc(NS(C)(=O)=O)c2)cn1	14.5%	.	.	.	.	-5.9%
Cc1cnc(SCc2ccccn2)nc1C1CCCN(C(=O)c2ccc3[nH]c(C)c(C)c3c2)C1 (stereo not given)	?	.	.	.	?	-0.6%[9.04 µM]
O=S(=O)(Nc1cc(Br)cc2cccnc12)c1cccc2ccccc12	.	?	-33.6%	.	.	.
Cc1ccc(SCC(=O)NC(C)c2ccccc2)cc1 (stereo not given)	-17.9%	-17.9%	0.6%	19.1%	i	-16.9%
CCOc1ccc(-c2ccc(NS(=O)(=O)c3ccc(C)cc3)cc2)nn1	?	-14.1%	-7.9%	6.6%	i	16.4µM*
CCC(Oc1ccc(F)cc1)C(=O)N1CCCCCCC1 (stereo not given)	-15.4%	7.9%	0.9%	.	i	3.9%
Cn1c(=NC(=O)c2ccco2)sc2ccccc21	?	-17.6%	1.3%	1.1%	i	-28.4%
c1ccc(-c2nc(NC3CCCC3)c3ccccc3n2)cc1	-26.3%	?	-18.2%	-26.9%	i	?
O=c1c(Cc2ccc(Cl)cc2)c(O)ccn1Cc1ccncc1	-9.0%	-25.9%	-17.2%	?	i	-2.8%
COc1ccc(NC(=O)c2cc3c(=O)n(Cc4ccco4)ccc3nc2C)cc1	?	-37.0%	-4.6%	.	.	-7.3%
O=C(CN1C(=O)C2C3C=CC(C3)C2C1=O)NCCc1ccccc1 (stereo not given)	23.1µM*	-0.8%	5.6%	16.1%	i	11.6µM*
